# Compound activity deposited in PubChem BioAssay by National Center for Advancing Translational Sciences (NCATS).
# Rows were chosen to be rich in hits. Some 21% of all compounds tested hit in one or more screens of this group.
# Shiga toxin inh – A qHTS for Small Molecule Inhibitors of Shiga Toxin | AID 2315, 2010 | Vero cells, Shiga toxin protein synthesis inhibition reporter | 290,000 tested, 9.2% active | inhibition, % at 38.7 µM; in the data active means inhibition mostly above about 28%, no sharp cut-off; inactive means mostly below about 43%; further: 0% is about no effect
# Pf growth 96h – Primary qHTS for delayed death inhibitors of the malarial parasite plastid, 96 hour incubation. P. falciparum luciferase reporter growth, 96 h. Potency, µM (highest dose often 28.7 µM), for inactives: top-dose activity change, negative = inhibition, usual class: inhibitors. 320,000 tested, 6.9% active. AID 504834, 2011; further: potency means the concentration at half of the fitted maximal effect; on the % scale 0 is the no-effect control and ±100 the full control effect
#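 96 h incubation, 37 C, 5% CO2, of luciferase-reporter P. falciparum-infected RBCs (2% hematocrit, 0.05% parasitemia final) with test compounds; endpoint luminescence.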
# HCV inhibitor – qHTS Assay for Inhibitors of Hepatitis C Virus (HCV). Huh7.5.1 HCVcc-Cre infection, luciferase reporter, 44 h. Potency, µM (series often up to 41.8 µM), for the others: at the highest dose activity change, negative = inhibition, hits mostly inhibitors. 340,000 tested, 3.4% active. AID 651820, 2012; further: potency means the concentration at half of the fitted maximal effect; on the % scale 0 is the no-effect control and ±100 the full control effect
#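 Compounds are dispensed onto cells plated 4 h earlier at 1,000 per well, with HCVcc-Cre virus (about 0.5 moi) added next. Following 44 h of culture, luminescent signal is measured for 15 sec after 15 min with substrate at room temperature.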
# Pf growth 48h – Primary qHTS for delayed death inhibitors of the malarial parasite plastid, 48 hour incubation; P. falciparum luciferase growth in erythrocytes, 48 h; Potency, µM (doses to about 28.7 µM), for inactives: at the highest dose activity change, negative = inhibition, usual class: inhibitors; 310,000 tested, 5.9% active; AID 504832, 2011; further: potency means the concentration at half of the fitted maximal effect; on the % scale 0 is the no-effect control and ±100 the full control effect
#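 Read-out is firefly luciferase luminescence from an integrated reporter in P. falciparum, so falling signal marks reduced parasite growth. Infected erythrocytes were at 2% hematocrit and 0.1% parasitemia (final) in Albumax-supplemented RPMI 1640.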
# HCMV antiviral – qHTS Assay for inhibitors of the human cytomegalovirus (HCMV). HFF cells, HCMV-luciferase reporter, 72 h; stronger effect = lower value. 410,000 tested, 4.5% active. AID 1259415, 2018. activity change, negative = inhibition, % at 57.5 µM; in the data active means activity change below about -60%; inconclusive means no clear call, values can overlap the other calls; inactive means above about -39%; further: on the % scale 0 is the no-effect control and ±100 the full control effect
#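 Two-dose cell screen: HFF monolayers treated with compounds and infected with luciferase-expressing HCMV at 1 PFU/cell, 72 h at 37C, then lysed for luciferase measurement.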
# CHX counter – Cycloheximide Counterscreen for Small Molecule Inhibitors of Shiga Toxin; max response, %; AID 2314, 2010; cell reporter, cycloheximide protein synthesis inhibition counterscreen; 300,000 tested, 12% active; in the data active means max response mostly above about 13%, no sharp cut-off; inactive means mostly below about 14%; further: read at 38.3 µM for the half of the compounds with a filed dose; 0% is about no effect
# * marks the source's active call; other numbers are inactive results; i = inactive; ? = inconclusive; . = no result given. Unless noted, the call rests on the fitted dose curve; in most records, active means well fitted inhibition curve with a large enough effect; inconclusive means small, poorly fitted or top-dose-only effect, or another doubt; inactive means no such curve, though single readings can be large or run the other way.
SMILES,Shiga toxin inh,Pf growth 96h,HCV inhibitor,Pf growth 48h,HCMV antiviral,CHX counter
CCOC(=O)CNC(=O)c1sc2ncnc(N3CCc4ccccc4C3)c2c1C,17,.,-8%,?,23,0
O=C(NNC(=O)c1cc(Br)c(Br)s1)c1ccncc1,.,49%,-17%,11%,26,.
CCOC(=O)c1sc2ccccc2c1S(=O)(=O)Nc1cc(OC)ccc1OC,.,.,.,.,-17,.
CCN(CC)C(=O)CSc1nc2ccccc2c(=O)n1CC1CCCCC1,-4,?,?,4.1µM*,?,-4
COc1ccccc1-n1nnnc1SCc1ccccc1,5,?,-10%,?,-29,-2
NS(=O)(=O)c1ccc(N2CCN(CCOc3ccc(Cl)cc3)CC2)nc1,-11,-18%,?,-9%,-84*,-6
CCOC(=O)c1oc2ccc(CNC(C)(C)C)c(Cl)c2c1C,27*,?,?,-1%,2,16*
O=S(=O)(Nc1cccc(S(=O)(=O)N2CCCCC2)c1)c1ccc(Cl)s1,.,.,11%,.,-67*,.
COc1ccc(N(Cc2nnc3n2CCCCC3)C(=O)Nc2cccc(C)c2)cc1Cl,.,.,.,.,-13,.
C[C@H](CO)N1C[C@H](C)[C@H](CN(C)C(=O)Nc2cccc(F)c2)OCc2cnnn2CCCC1=O,.,.,.,.,-7,.
CCOC(=O)c1cc(-c2ccccc2)n(CCC(=O)N2CCN(c3ccccc3OC)CC2)c1C,-4,?,?,9.3µM*,-23,-5
CC1(C)CC(=O)C2=C(C1)N(CCN1CCOCC1)C1=C(C(=O)CC(C)(C)C1)C2c1cccc(F)c1,-8,0%,-12%,12µM*,-19,-3
CCOc1ccc(C2=C(C=C(C#N)C#N)C(c3ccccc3)c3ccccc3O2)cc1 (stereo not drawn),-6,4%,?,3.7µM*,60,-2
CCOc1cc(N2CCOCC2)c(OCC)cc1NC(=O)COc1cccc(CC)c1,.,?,10µM*,10µM*,-36,.
CC(=O)NCCCNc1ccc([N+](=O)[O-])cc1,35*,1%,20%,76%,54,23*
COc1ccccc1/C=N/n1c(N)c(S(=O)(=O)c2cccs2)c2nc3ccccc3nc21,10,.,-1%,6.6µM*,-22,12
CN(C)c1ccc(C(=O)N=c2sccn2C)cc1[N+](=O)[O-],42*,64%,-11%,86%,19,18*
CCn1c(CN2c3ccccc3Sc3ccccc32)n[nH]c1=S,17,?,4%,3%,-62*,-2
Cc1cc(=O)n2nc(N3CCC(C(=O)Nc4ccc(C)c(Cl)c4)CC3)sc2n1,.,.,.,.,-4,.
Cc1ccc(C(=O)N2CCOCC2)cc1S(=O)(=O)N1CCOCC1,-5,?,10%,29%,33,-3
NS(=O)(=O)c1cccc(NC(=O)COC(=O)c2ccccc2SCC(=O)N2CCCC2)c1,.,.,7%,.,-1,.
COc1ccc(-c2cc3cc(OC)c(OC)cc3c(C)n2)cc1,75*,?,14µM*,96%,14,34*
COc1ccc(NC(=O)COc2ccccc2F)cc1S(=O)(=O)N1CCCCC1,1,?,?,-18%,-3,-2
Cc1nn(C)cc1/C=N/NC(=O)CSc1ccccn1,27,-1%,15%,14%,37,7
O=C(O)c1ccccc1NS(=O)(=O)c1ccc2ccccc2c1,64,17%,4%,7%,26,33*
COc1cc(NC(=O)C2CCCCC2)c(OC)cc1NC(=O)c1ccccc1,-8,?,?,?,-4,-3
